Data as given in PubChem BioAssay (NCATS).
Results filed as inconclusive are left out. Entries that show only a call come without a potency. The source made the active and inactive calls. Calls follow the shape of the dose curve; as a rule, active = well fitted inhibition curve with a large enough effect; inconclusive = small, poorly fitted or top-dose-only effect; inactive = no such curve, though single readings can be large or run the other way.

These molecules were tested on Zika virus NS2B-NS3 protease (unlinked complex) (assay: Primary screen GU Rhodamine qHTS for Zika virus inhibitors: Unlinked NS2B-NS3 protease assay (AID 1347159; also: nearly all actives have a fitted effect of over 60% in size)). Details: Recombinant ZIKV NS2B-NS3 protease, Rhodamine110 substrate fluorescence; series mostly up to 107 µM.
Procedure, shortened: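 Noncovalent NS2B hydrophilic domain–NS3 protease domain complex (25 nM) preincubated 15 min at room temperature with compounds (up to 114 microM) in 10 mM Tris-HCl pH 8.0, 0.01% Tween 20; 1.5 microM Rhodamine110 substrate added, fluorescence change over 15 min fitted to Hill equation.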
Potency is read from the fitted curve at half-maximal effect.

SMILES | Potency
COc1ccc2c3c4n(c2c1)[C@@H](C=C(C)C)OOC(C)(C)C[C@@H]4N1C(=O)[C@@H]2CCCN2C(=O)[C@]1(O)[C@H]3OCC=C(C)C | inactive
CC1=CC2/C=C(\C)CCCC(O)/C=C/C(=O)OC23C(=O)NC(CC(C)C)C3C1C (configuration not stated) | inactive
C=CC(C)(C)c1[nH]c2c(CC=C(C)C)cc(CC=C(C)C)cc2c1C[C@@H]1NC(=O)[C@H](C)NC1=O | inactive
COc1cc(O)c2c(c1)/C=C/C[C@@H](O)[C@@H](O)C(=O)CCC[C@H](C)OC2=O | inactive
CC(=O)O[C@H]1CC[C@H]2[C@@H]3CC[C@H]4CC(=O)C=C(C)[C@]4(C)[C@H]3CC[C@]12C | inactive
COCC(C(=O)OC1CC2CCC(C1)N2C)c1ccccc1 (configuration not stated) | inactive
N#CC(O[C@@H]1O[C@H](CO)[C@@H](O)[C@H](O)[C@H]1O)c1ccccc1 (some centres not stated) | inactive
NC(=O)c1ncn2c1CN=C(c1ccccc1Br)c1cc(F)ccc1-2 | inactive
Cc1c(N2C(=O)[C@@H]3[C@H](O)CCN3C2=O)ccc(C#N)c1Cl | inactive
CC(=O)O[C@@H]1[C@H]2CC[C@H]3[C@@](C)(O)[C@@H]4C[C@H](O)C(C)(C)[C@@]4(O)[C@H](O)C[C@@]13C[C@@]2(C)O | inactive
COC(=O)[C@]12CCCC(C)(C)C1CCc1cc(C(C)C)c(O)c(O)c12 (some centres not stated) | 4.47 µM (active)
COc1ccc(CN(C(=O)[C@@H](N)Cc2c(C)cc(C(N)=O)cc2C)[C@@H](C)c2ncc(-c3ccccc3)[nH]2)cc1C(=O)O | inactive
CN1C2CCC1CC(OC(=O)N1Cc3ccccc3NC1=O)C2 (configuration not stated) | inactive
COC(=O)CC1CC2(C(=O)c3c(O)cccc3C2(O)C(=O)OC)C(C)O1 (configuration not stated) | inactive
c1cncc(OC[C@@H]2CCN2)c1 | inactive
Cc1c(Cl)c(OCC(=O)N2CCN(C)CC2)nc2sc(C(=O)NC3CC3)c(N)c12 | inactive
CN1CCc2cc3c(cc2C1C1OC(=O)c2c1ccc1c2OCO1)OCO3 (configuration not stated) | inactive
COc1ccsc1CNCC[C@@]1(c2ccccn2)CCOC2(CCCC2)C1 | inactive
C1=C(c2cnc[nH]2)c2ccsc2CC1 | inactive
CC1=CC2(O)/C=C/C(C)(O)C(O)C(O)/C=C/C(=O)OC23C(=O)NC(CC(C)C)C3C1C (configuration not stated) | inactive
C/C=C1/CN2CC[C@]34C(=Nc5ccc(OC)cc53)C2C[C@@H]1C4(CO)C(=O)OC (some centres not stated) | inactive
CO[C@@H]1[C@H](O)[C@@H](O[C@@H]2C[C@H]3CC[C@@H]4C(CC[C@]5(C)[C@@H](C6=CC(=O)OC6)CC[C@]45O)[C@@]3(C)[C@H](O)C2)O[C@H](C)[C@@H]1O (some centres not stated) | inactive
C[C@@H]1CCC/C=C/[C@H]2C[C@@H](O)C[C@@H]2[C@@H](O)/C=C/C(=O)O1 | inactive
COC(=O)C1=COC(C)C2CN3CCC4(C(=O)Nc5ccccc54)C3CC12 (configuration not stated) | inactive
CC1(C)C(=O)N(c2ccc(C#N)c(C(F)(F)F)c2)C(=O)N1CCCCO | inactive
O=C1N[C@@H](Cc2ccccc2)CN2CCCC[C@@H]12 | inactive
CN1C(=O)CN=C(c2ccccc2Cl)c2cc(Cl)ccc21 | inactive

These molecules were tested on Zika virus NS2B-NS3 protease (linked construct) (assay: Primary screen NINDS Rhodamine qHTS for Zika virus inhibitors (AID 1347160; also: nearly all actives have a fitted effect of over 55% in size)). Details: purified NS2B-NS3 protease, Rhodamine110 substrate fluorescence; series mostly up to 57.1 µM.
Procedure, shortened: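 Purified linked NS2B-NS3 protease (NS2B hydrophilic domain joined to NS3 protease by flexible linker), 25 nM in 10 mM Tris-HCl pH 8.0, 0.01% Tween 20. Compounds titrated, 15 min preincubation at room temperature; 1.5 microM Rhodamine110 substrate, FITC fluorescence change over 15 min.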

SMILES | Potency
COc1ccc2c3c4n(c2c1)[C@@H](C=C(C)C)OOC(C)(C)C[C@@H]4N1C(=O)[C@@H]2CCCN2C(=O)[C@]1(O)[C@H]3OCC=C(C)C | inactive
CC1=CC2/C=C(\C)CCCC(O)/C=C/C(=O)OC23C(=O)NC(CC(C)C)C3C1C (configuration not stated) | inactive
C=CC(C)(C)c1[nH]c2c(CC=C(C)C)cc(CC=C(C)C)cc2c1C[C@@H]1NC(=O)[C@H](C)NC1=O | inactive
COc1cc(O)c2c(c1)/C=C/C[C@@H](O)[C@@H](O)C(=O)CCC[C@H](C)OC2=O | inactive
CC(=O)O[C@H]1CC[C@H]2[C@@H]3CC[C@H]4CC(=O)C=C(C)[C@]4(C)[C@H]3CC[C@]12C | inactive
COc1cc(N2CCN(C)CC2)ccc1N | inactive
COCC(C(=O)OC1CC2CCC(C1)N2C)c1ccccc1 (configuration not stated) | inactive
N#CC(O[C@@H]1O[C@H](CO)[C@@H](O)[C@H](O)[C@H]1O)c1ccccc1 (some centres not stated) | inactive
CC[C@H]1C2CC3[C@@H]4N(C)c5ccccc5[C@]45C[C@@H]([C@H]2[C@H]5O)N3[C@H]1O | inactive
NC(=O)c1ncn2c1CN=C(c1ccccc1Br)c1cc(F)ccc1-2 | inactive
Cc1c(N2C(=O)[C@@H]3[C@H](O)CCN3C2=O)ccc(C#N)c1Cl | inactive
CC(=O)O[C@@H]1[C@H]2CC[C@H]3[C@@](C)(O)[C@@H]4C[C@H](O)C(C)(C)[C@@]4(O)[C@H](O)C[C@@]13C[C@@]2(C)O | inactive
CC(=O)N1N=C(c2ccc(N)cc2)c2cc3c(cc2C[C@H]1C)OCO3 | inactive
COC(=O)[C@]12CCCC(C)(C)C1CCc1cc(C(C)C)c(O)c(O)c12 (some centres not stated) | 14.1 µM (active)
COc1ccc(CN(C(=O)[C@@H](N)Cc2c(C)cc(C(N)=O)cc2C)[C@@H](C)c2ncc(-c3ccccc3)[nH]2)cc1C(=O)O | inactive
C=CC/C=C\C/C=C\CCCCCCCc1cc(O)cc(O)c1 | inactive
CN1C2CCC1CC(OC(=O)N1Cc3ccccc3NC1=O)C2 (configuration not stated) | inactive
COC(=O)CC1CC2(C(=O)c3c(O)cccc3C2(O)C(=O)OC)C(C)O1 (configuration not stated) | inactive

SMILES | Potency
c1cncc(OC[C@@H]2CCN2)c1 | inactive
Cc1c(Cl)c(OCC(=O)N2CCN(C)CC2)nc2sc(C(=O)NC3CC3)c(N)c12 | inactive
CN1CCc2cc3c(cc2C1C1OC(=O)c2c1ccc1c2OCO1)OCO3 (configuration not stated) | inactive
C#CCO[C@H]1CN2CCC1CC2 | inactive
CC1CCCC(O)CC(=O)Cc2cc(O)cc(O)c2C(=O)O1 (configuration not stated) | inactive
COc1ccsc1CNCC[C@@]1(c2ccccn2)CCOC2(CCCC2)C1 | inactive
C1=C(c2cnc[nH]2)c2ccsc2CC1 | inactive
C/C=C1/CN2CC[C@]34C(=Nc5ccc(OC)cc53)C2C[C@@H]1C4(CO)C(=O)OC (some centres not stated) | inactive
Cc1cccc(NC(=O)N[C@H]2CN(C)c3ccccc3C(c3ccccc3)=N2)c1 | inactive
Oc1ccc2c3c1O[C@H]1c4[nH]c5c(N=C=S)cccc5c4C[C@@]4(O)[C@@H](C2)N(CC2CC2)CC[C@]314 | inactive
C[C@@H]1CCC/C=C/[C@H]2C[C@@H](O)C[C@@H]2[C@@H](O)/C=C/C(=O)O1 | inactive
C[C@]12CCC(=O)C=C1CC[C@@H]1[C@@H]2[C@@H](O)C[C@]2(C)C(=O)CC[C@@H]12 | inactive
CCC(C)(O)C1(C(=O)O)COC(=O)C1 (configuration not stated) | inactive
COC(=O)C1=COC(C)C2CN3CCC4(C(=O)Nc5ccccc54)C3CC12 (configuration not stated) | inactive
CC1(C)C(=O)N(c2ccc(C#N)c(C(F)(F)F)c2)C(=O)N1CCCCO | inactive
O=C1N[C@@H](Cc2ccccc2)CN2CCCC[C@@H]12 | inactive
CN1C(=O)CN=C(c2ccccc2Cl)c2cc(Cl)ccc21 | inactive
